{"source": "the supplement of paper PMC7411640", "test_system": "MDA-MB-468", "assay": "phospho-S6 immunofluorescence (DAPI-normalised), per-plate z-score; higher = higher phospho-S6 signal (less pathway suppression)", "settings": "24 h", "experimental": "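GPCR-targeted compound library (MedChemExpress HY-L006) tested on MDA-MB-468 PTEN-null TNBC cells in 384-well plates at 0.1, 1 or 10 uM, combined with vehicle, GDC0941 450 nM or lapatinib 1 uM, for 24 h. Phospho-S6 (S240/244) immunofluorescence normalised to DAPI and expressed as a per-plate z-score; values are the mean of biological triplicates.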", "note": "Structures can show the parent of a compound that is named as a salt."}
{"smiles": "CN(C)CCC(c1ccccc1)c1ccccn1", "note": "(stereo not drawn) [Pheniramine (Maleate)] (compound 10 µM)", "values": [{"measurement": "phospho-S6 immunofluorescence (z-score)", "setting": "co-treatment: GDC0941 450 nM", "value": 0.09}, {"measurement": "phospho-S6 immunofluorescence (z-score)", "setting": "co-treatment: lapatinib 1 uM", "value": 0.78}, {"measurement": "phospho-S6 immunofluorescence (z-score)", "setting": "co-treatment: vehicle", "value": -0.37}]}
{"smiles": "CCCCc1oc2ccc(NS(C)(=O)=O)cc2c1C(=O)c1ccc(OCCCN(CCCC)CCCC)cc1", "note": "[Dronedarone] (compound 10 µM)", "values": [{"measurement": "phospho-S6 immunofluorescence (z-score)", "setting": "co-treatment: GDC0941 450 nM", "value": -3.7}, {"measurement": "phospho-S6 immunofluorescence (z-score)", "setting": "co-treatment: lapatinib 1 uM", "value": -8.99}, {"measurement": "phospho-S6 immunofluorescence (z-score)", "setting": "co-treatment: vehicle", "value": -9.98}]}
{"smiles": "CC(C)N(CCCCOCC(=O)O)c1cnc(-c2ccccc2)c(-c2ccccc2)n1", "note": "(compound 10 µM)", "values": [{"measurement": "phospho-S6 immunofluorescence (z-score)", "setting": "co-treatment: GDC0941 450 nM", "value": 1.34}, {"measurement": "phospho-S6 immunofluorescence (z-score)", "setting": "co-treatment: lapatinib 1 uM", "value": 1.89}, {"measurement": "phospho-S6 immunofluorescence (z-score)", "setting": "co-treatment: vehicle", "value": 0.56}]}
{"smiles": "CN1CCN(C(=O)c2cc3cc(Cl)ccc3[nH]2)CC1", "note": "(compound 10 µM)", "values": [{"measurement": "phospho-S6 immunofluorescence (z-score)", "setting": "co-treatment: GDC0941 450 nM", "value": 0.27}, {"measurement": "phospho-S6 immunofluorescence (z-score)", "setting": "co-treatment: lapatinib 1 uM", "value": -0.96}, {"measurement": "phospho-S6 immunofluorescence (z-score)", "setting": "co-treatment: vehicle", "value": 0.18}]}
{"smiles": "C[C@@H](NCCCc1cccc(C(F)(F)F)c1)c1cccc2ccccc12", "note": "[Cinacalcet] (compound 10 µM)", "values": [{"measurement": "phospho-S6 immunofluorescence (z-score)", "setting": "co-treatment: GDC0941 450 nM", "value": -5.01}, {"measurement": "phospho-S6 immunofluorescence (z-score)", "setting": "co-treatment: lapatinib 1 uM", "value": -7.68}, {"measurement": "phospho-S6 immunofluorescence (z-score)", "setting": "co-treatment: vehicle", "value": -6.21}]}
{"smiles": "C[C@H](Nc1cc(NS(=O)(=O)N2CCC2)nc(SCc2cccc(F)c2F)n1)[C@@H](O)CO", "note": "(compound 10 µM)", "values": [{"measurement": "phospho-S6 immunofluorescence (z-score)", "setting": "co-treatment: GDC0941 450 nM", "value": -1.17}, {"measurement": "phospho-S6 immunofluorescence (z-score)", "setting": "co-treatment: lapatinib 1 uM", "value": -0.3}, {"measurement": "phospho-S6 immunofluorescence (z-score)", "setting": "co-treatment: vehicle", "value": -0.77}]}
{"smiles": "O=c1n(CCCN2CCN(c3cccc(Cl)c3)CC2)nc2ccccn12", "note": "[Trazodone (hydrochloride)] (compound 10 µM)", "values": [{"measurement": "phospho-S6 immunofluorescence (z-score)", "setting": "co-treatment: GDC0941 450 nM", "value": 0.41}, {"measurement": "phospho-S6 immunofluorescence (z-score)", "setting": "co-treatment: lapatinib 1 uM", "value": 0.08}, {"measurement": "phospho-S6 immunofluorescence (z-score)", "setting": "co-treatment: vehicle", "value": -0.51}]}
{"smiles": "Cc1ccc(-c2n[nH]c3c2C(c2cccc(O)c2)N(c2ccc(C(=O)O)cc2)C3=O)cc1", "note": "(stereo not drawn) (compound 10 µM)", "values": [{"measurement": "phospho-S6 immunofluorescence (z-score)", "setting": "co-treatment: GDC0941 450 nM", "value": 0}, {"measurement": "phospho-S6 immunofluorescence (z-score)", "setting": "co-treatment: lapatinib 1 uM", "value": 0.5}, {"measurement": "phospho-S6 immunofluorescence (z-score)", "setting": "co-treatment: vehicle", "value": -0.12}]}
{"smiles": "CN1Cc2c(N)cccc2C(c2ccccc2)C1", "note": "(stereo not drawn) [Nomifensine (maleate)] (compound 10 µM)", "values": [{"measurement": "phospho-S6 immunofluorescence (z-score)", "setting": "co-treatment: GDC0941 450 nM", "value": -0.09}, {"measurement": "phospho-S6 immunofluorescence (z-score)", "setting": "co-treatment: lapatinib 1 uM", "value": -0.69}, {"measurement": "phospho-S6 immunofluorescence (z-score)", "setting": "co-treatment: vehicle", "value": -0.17}]}
{"smiles": "Cc1cc(NC(=O)NCCN2CCC(O)(Cc3ccccc3)CC2)c2ccccc2n1", "note": "[Palosuran] (compound 10 µM)", "values": [{"measurement": "phospho-S6 immunofluorescence (z-score)", "setting": "co-treatment: GDC0941 450 nM", "value": -1.78}, {"measurement": "phospho-S6 immunofluorescence (z-score)", "setting": "co-treatment: lapatinib 1 uM", "value": -2.21}, {"measurement": "phospho-S6 immunofluorescence (z-score)", "setting": "co-treatment: vehicle", "value": -0.2}]}
{"smiles": "C[C@H](NC(=O)c1c(C(F)F)nn(C)c1Oc1cccc(C(F)(F)F)c1)c1ccc(C(=O)O)cc1", "note": "(compound 10 µM)", "values": [{"measurement": "phospho-S6 immunofluorescence (z-score)", "setting": "co-treatment: GDC0941 450 nM", "value": 0.32}, {"measurement": "phospho-S6 immunofluorescence (z-score)", "setting": "co-treatment: lapatinib 1 uM", "value": 0.46}, {"measurement": "phospho-S6 immunofluorescence (z-score)", "setting": "co-treatment: vehicle", "value": -0.56}]}
{"smiles": "NC(=O)[C@@H]1CCCC[C@@H]1C(=O)Nc1ccc(Cl)c(Cl)c1", "note": "(compound 10 µM)", "values": [{"measurement": "phospho-S6 immunofluorescence (z-score)", "setting": "co-treatment: GDC0941 450 nM", "value": 0.33}, {"measurement": "phospho-S6 immunofluorescence (z-score)", "setting": "co-treatment: lapatinib 1 uM", "value": -0.14}, {"measurement": "phospho-S6 immunofluorescence (z-score)", "setting": "co-treatment: vehicle", "value": 0.47}]}
{"smiles": "CC(C)COc1ccc(CNC(=O)N(Cc2ccc(F)cc2)C2CCN(C)CC2)cc1", "note": "[Pimavanserin] (compound 10 µM)", "values": [{"measurement": "phospho-S6 immunofluorescence (z-score)", "setting": "co-treatment: GDC0941 450 nM", "value": -2.66}, {"measurement": "phospho-S6 immunofluorescence (z-score)", "setting": "co-treatment: lapatinib 1 uM", "value": -2.95}, {"measurement": "phospho-S6 immunofluorescence (z-score)", "setting": "co-treatment: vehicle", "value": -2.1}]}
{"smiles": "CN(C)C(=O)CCSC(SCCC(=O)O)c1cccc(/C=C/c2ccc3ccc(Cl)cc3n2)c1", "note": "(stereo not drawn) [MK-571 (sodium salt)] (compound 10 µM)", "values": [{"measurement": "phospho-S6 immunofluorescence (z-score)", "setting": "co-treatment: GDC0941 450 nM", "value": -0.65}, {"measurement": "phospho-S6 immunofluorescence (z-score)", "setting": "co-treatment: lapatinib 1 uM", "value": 0.9}, {"measurement": "phospho-S6 immunofluorescence (z-score)", "setting": "co-treatment: vehicle", "value": 1.28}]}
{"smiles": "CCOCCn1c(C2CCN(CCc3ccc(C(C)(C)C(=O)O)cc3)CC2)nc2ccccc21", "note": "[Bilastine] (compound 10 µM)", "values": [{"measurement": "phospho-S6 immunofluorescence (z-score)", "setting": "co-treatment: GDC0941 450 nM", "value": 0.51}, {"measurement": "phospho-S6 immunofluorescence (z-score)", "setting": "co-treatment: lapatinib 1 uM", "value": 0.94}, {"measurement": "phospho-S6 immunofluorescence (z-score)", "setting": "co-treatment: vehicle", "value": -0.28}]}
{"smiles": "Cc1c(C(=O)NN2CCCCC2)nn(-c2ccc(Cl)cc2Cl)c1-c1ccc(Cl)cc1", "note": "[Rimonabant (Hydrochloride)] (compound 10 µM)", "values": [{"measurement": "phospho-S6 immunofluorescence (z-score)", "setting": "co-treatment: GDC0941 450 nM", "value": -3.49}, {"measurement": "phospho-S6 immunofluorescence (z-score)", "setting": "co-treatment: lapatinib 1 uM", "value": -4.25}, {"measurement": "phospho-S6 immunofluorescence (z-score)", "setting": "co-treatment: vehicle", "value": -5.97}]}
{"smiles": "c1ccc2c(c1)OCC(CN1CCCCC1)O2", "note": "(stereo not drawn) [Piperoxan (hydrochloride)] (compound 10 µM)", "values": [{"measurement": "phospho-S6 immunofluorescence (z-score)", "setting": "co-treatment: GDC0941 450 nM", "value": 0.28}, {"measurement": "phospho-S6 immunofluorescence (z-score)", "setting": "co-treatment: lapatinib 1 uM", "value": 0.61}, {"measurement": "phospho-S6 immunofluorescence (z-score)", "setting": "co-treatment: vehicle", "value": 0.8}]}
{"smiles": "CCC1(c2c[nH]cn2)Cc2ccccc2C1", "note": "[Atipamezole] (compound 10 µM)", "values": [{"measurement": "phospho-S6 immunofluorescence (z-score)", "setting": "co-treatment: GDC0941 450 nM", "value": 0.08}, {"measurement": "phospho-S6 immunofluorescence (z-score)", "setting": "co-treatment: lapatinib 1 uM", "value": -0.83}, {"measurement": "phospho-S6 immunofluorescence (z-score)", "setting": "co-treatment: vehicle", "value": 0.81}]}
{"smiles": "CN1CCC(OC(c2ccccc2)c2ccccc2)CC1", "note": "[Diphenylpyraline (hydrochloride)] (compound 10 µM)", "values": [{"measurement": "phospho-S6 immunofluorescence (z-score)", "setting": "co-treatment: GDC0941 450 nM", "value": 0.68}, {"measurement": "phospho-S6 immunofluorescence (z-score)", "setting": "co-treatment: lapatinib 1 uM", "value": 0.42}, {"measurement": "phospho-S6 immunofluorescence (z-score)", "setting": "co-treatment: vehicle", "value": -0.04}]}
{"smiles": "N[C@@H](Cc1ccc(O)c(O)c1)C(=O)O", "note": "(compound 10 µM)", "values": [{"measurement": "phospho-S6 immunofluorescence (z-score)", "setting": "co-treatment: GDC0941 450 nM", "value": -0.94}, {"measurement": "phospho-S6 immunofluorescence (z-score)", "setting": "co-treatment: lapatinib 1 uM", "value": -0.12}, {"measurement": "phospho-S6 immunofluorescence (z-score)", "setting": "co-treatment: vehicle", "value": -0.55}]}
{"smiles": "CCN(CC)CCCC(C)Nc1nc(C)cc(Nc2ccc3nc(C)cc(N)c3c2)n1", "note": "(stereo not drawn) (compound 10 µM)", "values": [{"measurement": "phospho-S6 immunofluorescence (z-score)", "setting": "co-treatment: GDC0941 450 nM", "value": 0.95}, {"measurement": "phospho-S6 immunofluorescence (z-score)", "setting": "co-treatment: lapatinib 1 uM", "value": 1.82}, {"measurement": "phospho-S6 immunofluorescence (z-score)", "setting": "co-treatment: vehicle", "value": 0.49}]}
{"smiles": "Cc1nccn1CC1CCc2c(c3ccccc3n2C)C1=O", "note": "(stereo not drawn) [Ondansetron (hydrochloride dihydrate)] (compound 10 µM)", "values": [{"measurement": "phospho-S6 immunofluorescence (z-score)", "setting": "co-treatment: GDC0941 450 nM", "value": 0.11}, {"measurement": "phospho-S6 immunofluorescence (z-score)", "setting": "co-treatment: lapatinib 1 uM", "value": -0.58}, {"measurement": "phospho-S6 immunofluorescence (z-score)", "setting": "co-treatment: vehicle", "value": 0.16}]}
{"smiles": "Nc1nccc(/C=C/c2ccccc2)n1", "note": "(compound 10 µM)", "values": [{"measurement": "phospho-S6 immunofluorescence (z-score)", "setting": "co-treatment: GDC0941 450 nM", "value": -1.32}, {"measurement": "phospho-S6 immunofluorescence (z-score)", "setting": "co-treatment: lapatinib 1 uM", "value": -0.81}, {"measurement": "phospho-S6 immunofluorescence (z-score)", "setting": "co-treatment: vehicle", "value": 0.3}]}
{"smiles": "C[C@H](Cc1cc2c(c(C(N)=O)c1)N(CCCO)CC2)NCCOc1ccccc1OCC(F)(F)F", "note": "[Silodosin] (compound 10 µM)", "values": [{"measurement": "phospho-S6 immunofluorescence (z-score)", "setting": "co-treatment: GDC0941 450 nM", "value": -0.57}, {"measurement": "phospho-S6 immunofluorescence (z-score)", "setting": "co-treatment: lapatinib 1 uM", "value": -0.02}, {"measurement": "phospho-S6 immunofluorescence (z-score)", "setting": "co-treatment: vehicle", "value": 0.57}]}
{"smiles": "CCC(N)(C(=O)O)c1ccc(C(=O)O)cc1", "note": "(stereo not drawn) (compound 10 µM)", "values": [{"measurement": "phospho-S6 immunofluorescence (z-score)", "setting": "co-treatment: GDC0941 450 nM", "value": 0.66}, {"measurement": "phospho-S6 immunofluorescence (z-score)", "setting": "co-treatment: lapatinib 1 uM", "value": 0.12}, {"measurement": "phospho-S6 immunofluorescence (z-score)", "setting": "co-treatment: vehicle", "value": -0.54}]}
{"smiles": "CN1CCC(=C2c3ccccc3CCn3c(C=O)cnc32)CC1", "note": "[Alcaftadine] (compound 10 µM)", "values": [{"measurement": "phospho-S6 immunofluorescence (z-score)", "setting": "co-treatment: GDC0941 450 nM", "value": -0.88}, {"measurement": "phospho-S6 immunofluorescence (z-score)", "setting": "co-treatment: lapatinib 1 uM", "value": 1.09}, {"measurement": "phospho-S6 immunofluorescence (z-score)", "setting": "co-treatment: vehicle", "value": -0.66}]}
